Columns and labels:
Conditions in all cases: concentration: 1 μM, replicates: in singlicate; n = 1
[1] = system: RPS6KA4(Kin.Dom.1-N-terminal)
[2] = system: RPS6KA4(Kin.Dom.2-C-terminal)
[3] = system: RPS6KA5(Kin.Dom.1-N-terminal)
[4] = system: RPS6KA5(Kin.Dom.2-C-terminal)
[5] = system: T1, RSK1(Kin.Dom.1-N-terminal)
T1 construct: gene RPS6KA1

[6] = system: T2, RSK1(Kin.Dom.2-C-terminal)
T2 construct: gene RPS6KA1

[7] = system: T3, RSK2(Kin.Dom.1-N-terminal)
T3 construct: gene RPS6KA3

[8] = system: T4, RSK2(Kin.Dom.2-C-terminal)
T4 construct: gene RPS6KA3

[9] = system: T5, RSK3(Kin.Dom.1-N-terminal)
T5 construct: gene RPS6KA2

[10] = system: T6, RSK3(Kin.Dom.2-C-terminal)
T6 construct: gene RPS6KA2
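Also: KINOMEscan kinase panel screen.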

SMILES | %Inh [1] | %Inh [2] | %Inh [3] | %Inh [4] | %Inh [5] | %Inh [6] | %Inh [7] | %Inh [8] | %Inh [9] | %Inh [10]
COc1cc(Nc2nccc(N3CCC(NC(=O)c4cc5ccccc5s4)C3)n2)cc(OC)c1OC (centres unmarked) [GSK1379760] | 0% | 0% | 5% | 4% | 16% | 46% | 0% | 18% | 0% | 0%
O=c1[nH]cc(-c2ccc(N3CCOCC3)cc2)c2sc(-c3cn[nH]c3)cc12 [GSK2276055] | 2% | 0% | 0% | 28% | 29% | 24% | 23% | 7% | 14% | 22%
Cc1ccc(C(=O)N2CC[C@@H](O)C2)cc1-n1c(C)cc(OCc2ccc(F)cc2F)c(Br)c1=O | 2% | 0% | 0% | 0% | 0% | 0% | 0% | 0% | 0% | 18%
Nc1ncc(-c2cccnc2)c2scc(-c3ccc4c(c3)CCN4C(=O)Cc3ccccc3)c12 [GSK683281] | 24% | 0% | 21% | 0% | 21% | 1% | 0% | 24% | 14% | 0%
CN(C)Cc1ccc(-c2ccc3c(Nc4ccc(Oc5ccccn5)cc4)ccnc3c2)o1 [GW567148] | 2% | 0% | 4% | 0% | 0% | 0% | 1% | 0% | 0% | 0%
Cc1ccc(F)c(C(=O)Nc2cccc(-c3nn4ccccc4c3-c3ccnc(Nc4cccc(F)c4)n3)c2)c1F [GSK361061] | 34% | 0% | 21% | 0% | 65% | 7% | 4% | 0% | 0% | 7%
CN1CCN(Cc2cccc(-c3ccc4c(Nc5ccc(Oc6ccccc6)cc5)ccnc4c3)c2)CC1 [GW578342] | 0% | 0% | 0% | 21% | 26% | 99.1% | 0% | 15% | 0% | 7%
CCc1ccc(-c2ccc3c(c2)-c2c(cnn2C)S(=O)(=O)N3C)cc1 | 5% | 0% | 7% | 0% | 10% | 0% | 0% | 29% | 17% | 13%
Cn1cc(-c2[nH]c3cc(NC(=O)[C@H](N)C4CCCCC4)cc4c3c2C=NNC4=O)cn1 | 96.8% | 96.2% | 34% | 59% | 60% | 72% | 85% | 0% | 65% | 5%
COc1cccc(C(=O)Nc2cccc(Oc3ccc4nc(NC(=O)C5CC5)cn4n3)c2)c1 | 40% | 10% | 0% | 19% | 0% | 12% | 9% | 0% | 5% | 1%
COc1cc(Nc2nccc(-c3c(-c4cccc(NC(=O)c5c(F)cccc5F)c4)nn4ncccc34)n2)cc(OC)c1OC [GSK327238] | 55% | 0% | 43% | 3% | 97.3% | 25% | 84% | 0% | 96.8% | 0%
COc1cccc(-c2ccc3c(NC(=O)C4CC4)n[nH]c3n2)c1 [SB-710903] | 2% | 0% | 20% | 12% | 20% | 0% | 0% | 22% | 6% | 1%
COC(=O)Nc1nc2ccc(Oc3ccc(NC(=O)Nc4cc(C(F)(F)F)ccc4F)cc3)cc2n1C.Cl [GW692089] | 6% | 0% | 0% | 0% | 0% | 0% | 40% | 0% | 0% | 0%
O=C(Nc1cccc(-c2nn3ccccc3c2-c2ccnc(Nc3cccc(C(F)(F)F)c3)n2)c1)c1c(F)cccc1F [GSK292658] | 10% | 0% | 18% | 0% | 81% | 0% | 3% | 5% | 0% | 14%
COc1cc(Nc2nccc(-c3c(-c4cccc(NC(=O)c5c(F)cccc5F)c4)nn4ccccc34)n2)cc(OC)c1OC [GSK323521] | 25% | 0% | 27% | 0% | 5% | 14% | 32% | 47% | 25% | 9%
Clc1ccc(-c2nn3ncccc3c2-c2ccnc(Nc3ccc4c(c3)OCCO4)n2)cc1 [GW829116] | 4% | 0% | 0% | 8% | 18% | 32% | 23% | 0% | 0% | 0%

SMILES | %Inh [1] | %Inh [2] | %Inh [3] | %Inh [4] | %Inh [5] | %Inh [6] | %Inh [7] | %Inh [8] | %Inh [9] | %Inh [10]
Cc1ccc(C(=O)Nc2ccc(Nc3ccnc4cc(-c5nccs5)ccc34)cc2O)cc1.Cl [GW494702] | 0% | 0% | 0% | 0% | 0% | 0% | 0% | 30% | 11% | 0%
C[C@@H](Oc1cc(-n2cnc3cc(-c4ccnc(NCCS(C)(=O)=O)c4)ccc32)sc1C(N)=O)c1ccccc1Cl [GSK907232] | 57% | 0% | 4% | 0% | 11% | 2% | 32% | 4% | 66% | 0%
Cl.NC(=O)c1cccc(Nc2nccc(Nc3ccc(Oc4c(Cl)cccc4Cl)c(Cl)c3)n2)c1 [GW659009] | 0% | 0% | 0% | 5% | 0% | 0% | 0% | 5% | 3% | 0%
Cl.Cl.NCC(C(=O)Nc1cc(Br)c(-c2ccnc3[nH]ccc23)s1)c1ccccc1 (centres unmarked) [GSK1269851] | 18% | 1% | 10% | 5% | 6% | 0% | 24% | 2% | 100% | 3%
COC(=O)Nc1nc2cc(Oc3ccc(NC(=O)Nc4cc(C(F)(F)F)ccc4F)cn3)ccc2[nH]1.Cl.Cl [GW681170] | 9% | 0% | 21% | 7% | 0% | 50% | 0% | 0% | 0% | 17%
Cc1occc1-c1ncc(OC[C@@H](N)Cc2c[nH]c3ccccc23)cc1-c1ccc2[nH]nc(C)c2c1.O=C(O)C(F)(F)F [GSK682037] | 8% | 0% | 49% | 0% | 7% | 0% | 79% | 0% | 22% | 0%
CC(=O)N1CCN(c2ccc(Nc3nccc(-c4sc(C(C)C)nc4-c4cccc(NS(=O)(=O)c5cccc(Cl)c5)c4)n3)cn2)CC1 [GSK1660437] | 10% | 0% | 14% | 0% | 10% | 0% | 0% | 4% | 5% | 0%
CC(C)c1nc(-c2cccc(NS(=O)(=O)c3c(F)cccc3F)c2F)c(-c2ccnc(Nc3ccc(N4CCOCC4)nc3)n2)s1 [GSK2008607] | 0% | 0% | 2% | 0% | 100% | 12% | 41% | 0% | 45% | 0%
COc1cc2c(cc1OCCN1CCNCC1)ncc1c3ccc(C#N)cc3[nH]c21 | 0% | 20% | 0% | 38% | 13% | 12% | 54% | 0% | 16% | 0%
O=C(Nc1cccc(Oc2ccc3nc(NC(=O)C4CC4)cn3n2)c1)c1ccccc1C(F)(F)F | 35% | 0% | 0% | 17% | 6% | 0% | 0% | 55% | 6% | 0%
Cl.c1ccc(-c2ccc3c(Nc4ccc5[nH]ncc5c4)ccnc3c2)nc1 [GW440137] | 0% | 0% | 2% | 34% | 20% | 6% | 0% | 0% | 6% | 0%
COc1ccc(-c2coc3ccc(-c4nnc(SCc5ccc(OC)c(C(F)(F)F)c5)o4)cc23)cc1 | 9% | 15% | 0% | 0% | 1% | 17% | 14% | 19% | 16% | 19%
COc1ccc(CNC(=O)NC2CCN(c3ccnc(Nc4ccc(F)cc4)n3)CC2)cc1 [GSK1379788] | 0% | 0% | 7% | 9% | 18% | 0% | 0% | 5% | 0% | 0%
c1ccc(-c2cnc3nccnn23)cc1 [AH20685] | 0% | 0% | 9% | 0% | 0% | 0% | 0% | 0% | 0% | 0%
c1ccc(-c2n[nH]cc2Nc2ccnc3ccccc23)nc1 [GW694077] | 3% | 56% | 5% | 56% | 19% | 16% | 27% | 24% | 0% | 30%
Cc1ccc(C)c(NC(=O)NC2CCN(c3ccnc(Nc4ccc(F)cc4)n3)C2)c1 (centres unmarked) [GSK1379720] | 8% | 0% | 0% | 22% | 13% | 0% | 3% | 0% | 0% | 0%

From paper PMC5540273 (PLoS ONE, 2017)
